Results from PubChem BioAssay (NCATS).
Where “and” joins values, the source holds several entries; their conditions need not be identical. Identical values can stand only once. Inconclusive results are not listed. A call without a number means that no potency is given here. Calls of active or inactive are those of the source. Calls follow the shape of the dose curve; as a rule, active = well fitted curve in the direction sought with a large enough effect; inconclusive = small, poorly fitted or top-dose-only effect, or another doubt; inactive = no such curve, though single readings can be large; an effect the other way counts as inactive or inconclusive.

Key:
[1] = biological target: Aldehyde dehydrogenase, mitochondrial (Homo sapiens) (UniProt P05091); experiment: qHTS for Inhibitors of the Aldehyde Dehydrogenase Family (ALDH2) Primary screen (AID 2061308); details: ALDH2 enzyme inhibition qHTS, 1536-well; series mostly up to 56 µM; also: nearly all actives have a fitted effect of over 55% in size; also: potency is read from the fitted curve at half-maximal effect
[2] = biological target: Retinaldehyde dehydrogenase 3 (Homo sapiens) (UniProt P47895); experiment: qHTS for Inhibitors of the Aldehyde Dehydrogenase Family (ALDH1A3) Primary screen (AID 2061315); details: ALDH inhibition qHTS; series mostly up to 56 µM
[3] = BET inhibitor-based combinations targeting novel dependencies in MECOM-rearranged (r) AML: SET-2 cell line (AID 2202231); details: SET-2 AML cells viability, CellTiter-Glo luminescence, 48 h; viability: hits give low values, concentration not given here; also: nearly all actives have a fitted effect of over 35% in size; also: potency is read from the fitted curve at half-maximal effect
Method in brief: (§1)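 Cells were plated at 500 per well and exposed to an 11-point dose series of each drug for 48 hr. Viability was measured by CellTiter-Glo luminescence, normalized to DMSO and empty-well controls, and summarized as AUC and per-cell-line Z-AUC.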

[4] = BET inhibitor-based combinations targeting novel dependencies in MECOM-rearranged (r) AML: OCI-AML3 cell line (AID 2202232); details: CellTiter-Glo luminescence, 48 h; Potency: OCI-AML3 viability; series mostly up to 46 µM; also: nearly all actives have a fitted effect of over 35% in size; also: potency is read from the fitted curve at half-maximal effect
Method in brief: as §1

[5] = BET inhibitor-based combinations targeting novel dependencies in MECOM-rearranged (r) AML: UCSD-AML1 cell line (AID 2202235); details: UCSD-AML1 AML cells viability, CellTiter-Glo, 48 h; series mostly up to 46 µM; also: nearly all actives have a fitted effect of over 40% in size; also: potency is read from the fitted curve at half-maximal effect
Method in brief: (§2)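 Activity is given as area under the curve and as Z-AUC, mean-centred within each cell line. It comes from 11-point dose curves normalized to DMSO and empty wells. CellTiter-Glo luminescence was read after 48 hr drug exposure of 500 cells/well.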

[6] = BET inhibitor-based combinations targeting novel dependencies in MECOM-rearranged (r) AML: AML-191 cell line (AID 2202236; also: nearly all actives have a fitted effect of over 35% in size; also: potency is read from the fitted curve at half-maximal effect); details: AML-191 viability, CellTiter-Glo luminescence, 48 h; series mostly up to 46 µM
Method in brief: as §1

[7] = BET inhibitor-based combinations targeting novel dependencies in MECOM-rearranged (r) AML: AML-194 cell line (AID 2202237; also: nearly all actives have a fitted effect of over 40% in size; also: potency is read from the fitted curve at half-maximal effect); details: AML-194 (MECOM-r AML) viability, CellTiter-Glo, 48 h; series mostly up to 46 µM
Method in brief: as §1

[8] = BET inhibitor-based combinations targeting novel dependencies in MECOM-rearranged (r) AML: MV-4-11 cell line (AID 2202233); details: MV-4-11 AML viability, CellTiter-Glo luminescence, 48 h; series mostly up to 46 µM; also: potency is read from the fitted curve at half-maximal effect; nearly all actives have a fitted effect of over 45% in size
Method in brief: as §2

[9] = BET inhibitor-based combinations targeting novel dependencies in MECOM-rearranged (r) AML: HNT-34 cell line (AID 2202234); details: HNT-34 AML viability, CellTiter-Glo luminescence, 48 h; series mostly up to 46 µM; also: potency is read from the fitted curve at half-maximal effect; nearly all actives have a fitted effect of over 35% in size
Method in brief: as §2

[10] = biological target: Retinaldehyde dehydrogenase 3 (Homo sapiens) (UniProt P47895); experiment: qHTS for Inhibitors of the Aldehyde Dehydrogenase Family (ALDH1A3) Confirmatory screens (AID 2061311); details: ALDH inhibition qHTS; series mostly up to 46 µM; also: nearly all actives have a fitted effect of over 60% in size; also: potency is read from the fitted curve at half-maximal effect
[11] = biological target: Aldehyde dehydrogenase 1A1 (Homo sapiens) (UniProt P00352); experiment: qHTS for Inhibitors of the Aldehyde Dehydrogenase Family (ALDH1A1) Confirmatory screens (AID 2061316); details: ALDH inhibition qHTS; series mostly up to 47.3 µM; also: nearly all actives have a fitted effect of over 65% in size; also: potency is read from the fitted curve at half-maximal effect

SMILES: Cc1onc(-c2ccc(F)cc2)c1COc1ccc(C(=O)N2CCS(=O)(=O)CC2)cn1
- Potency [1]: inactive
- Potency [2]: inactive
- viability [3]: 112% (inactive)
- Potency [4]: inactive
- Potency [5]: inactive
- Potency [6]: inactive
- Potency [7]: inactive

SMILES: O=C(NCc1ccccc1)c1csc(Nc2ccncn2)n1
- Potency [1]: inactive
- Potency [2]: inactive
- Potency [4]: 10.5 µM (active)
- Potency [8]: 9340 nM (active)
- Potency [9]: 10.5 µM (active)
- Potency [5]: 18.6 µM (active)
- Potency [7]: 18.6 µM (active)

SMILES: Cc1ccc(C(=O)Nc2ccc(CN3CCN(C)CC3)c(C(F)(F)F)c2)cc1C#Cc1cnc2[nH]ncc2c1
- Potency [1]: inactive
- Potency [2]: inactive
- Potency [4]: 0.934 µM (active)
- Potency [5]: 0.105 µM (active)
- Potency [6]: 0.0934 µM (active)
- Potency [7]: 0.148 µM (active)

SMILES: Cc1nnc(C[C@@H]2C=C(c3ccc(Cl)cc3)c3ccccc3-n3c(C)nnc32)o1
- Potency [1]: inactive
- Potency [2]: inactive
- Potency [3]: 0.662 µM (active)
- Potency [4]: 0.332 µM (active)
- Potency [5]: 2.09 µM (active)
- Potency [6]: 3.32 µM (active)
- Potency [7]: 5.25 µM (active)

SMILES: O=C(c1ccc(/C=C/c2n[nH]c3ccccc23)cc1)N1CCNCC1
- Potency [1]: inactive
- Potency [2]: inactive
- Potency [8]: 132 nM (active)
- Potency [9]: 3.72 µM (active)
- Potency [5]: 3.32 µM (active)
- Potency [6]: 2.95 µM (active)

SMILES: O=C(C1CC1)N1CC[C@@H](Cn2c(-c3ccc(-c4ccc5occc5c4)cc3)nc3cnccc32)C1
- Potency [1]: inactive
- Potency [2]: inactive
- Potency [4]: 10.5 µM (active)
- Potency [8]: 20900 nM (active)
- Potency [9]: 26.3 µM (active)

SMILES: O=C(Cn1cnc2onc(-c3ccc(Cl)cc3)c2c1=O)Nc1ccc(F)cc1
- Potency [10]: inactive

SMILES: Cc1cccc(-c2[nH]ncc2-c2ccc(F)c(-c3cnn(CCO)c3)c2)n1
- Potency [1]: inactive
- Potency [2]: inactive
- Potency [5]: inactive
- Potency [7]: inactive

SMILES: CC(C)NC(=O)COc1cccc(-c2nc(Nc3ccc4[nH]ncc4c3)c3ccccc3n2)c1
- Potency [1]: inactive
- Potency [2]: inactive
- Potency [7]: 16.6 µM (active)

SMILES: O=C1Cc2cc(S(=O)(=O)N3CCN(c4ccc(O)cc4)CC3)ccc2N1
- Potency [1]: inactive
- Potency [11]: 11.3 µM (active)

SMILES: C[C@@H](Nc1ncnc2[nH]c(-c3ccc(O)cc3)cc12)c1ccccc1
- Potency [1]: inactive
- Potency [2]: inactive
- Potency [8]: 14800 nM (active)
- Potency [9]: 14.8 µM (active)
- Potency [6]: 14.8 µM (active)

SMILES: COc1ccccc1-c1cc2c(nc1OC)nc(CC1CC1)n2C
- Potency [10]: inactive

SMILES: c1cnc(-c2noc(-c3nc(-c4ccc5c(c4)OCO5)no3)n2)cn1
- Potency [10]: inactive

SMILES: Cc1ccnc(NC(=S)N2CCN(c3cc(Cl)cc(Cl)c3)CC2)c1
- Potency [1]: 2.24 µM (active)
- Potency [11]: 5.65 µM (active)

SMILES: CCOc1cccc(CNC(=O)c2ccc(N3CCCC3)c(NC(=O)NCc3ccccc3)c2)c1
- Potency [10]: inactive

SMILES: C[C@H]1[C@H](O)O[C@@H]2O[C@@]3(C)CC[C@H]4[C@H](C)CC[C@@H]1[C@@]24OO3
- Potency [1]: inactive
- Potency [2]: inactive
- Potency [8]: 662 nM (active)
- Potency [9]: 1.18 µM (active)
- Potency [5]: 3.32 µM (active)
- Potency [6]: 2.95 µM (active)
- Potency [7]: 4.68 µM (active)

SMILES: O=C(Nc1cccnc1)c1cc(-c2ccnc(F)c2)ccc1OCc1ccccc1
- Potency [1]: inactive
- Potency [2]: inactive
- Potency [8]: 3720 nM (active)
- Potency [5]: inactive
- Potency [6]: inactive
- Potency [7]: inactive

SMILES: Cc1cc(=O)[nH]c(CCNc2nc(-c3ccncc3)nc3c2c(C)nn3C)n1
- Potency [10]: inactive

SMILES: COc1ncc(Nc2ncc([C@H](C)N3CCN(S(C)(=O)=O)CC3)cc2-c2nc(C)nc(N)n2)cc1F
- Potency [1]: inactive
- Potency [2]: inactive
- Potency [8]: 41.7 nM (active)
- Potency [5]: 0.296 µM (active)

SMILES: CC(=O)N1CCN(c2ccc(N)cc2)CC1
- Potency [1]: inactive
- Potency [11]: 25.2 µM (active)

SMILES: CCOc1ccc(S(=O)(=O)NCc2nc3cccnc3n2Cc2ccccc2OC)cc1
- Potency [10]: 15.8 µM (active)

SMILES: COc1ccc(C2(C(=O)NCc3ccccc3)CCOCC2)cc1
- Potency [10]: inactive

SMILES: COc1ccc(-c2ccccc2C(=O)NCc2ccccn2)nn1
- Potency [10]: inactive

SMILES: Cn1cc(-c2cnn3c(N)c(Br)c(C4CCCNC4)nc23)cn1 (centres undefined)
- Potency [1]: inactive
- Potency [4]: 10.5 µM (active)
- Potency [8]: 468 nM (active)
- Potency [9]: 10.5 µM (active)
- Potency [5]: 5.25 µM (active)

SMILES: C=CC(=O)Nc1cccc(Nc2nc(Nc3ccc(N4CCN(C(C)=O)CC4)cc3OC)ncc2C(F)(F)F)c1
- Potency [1]: inactive
- Potency [3]: 14.8 µM (active)
- Potency [4]: 18.6 µM (active)
- Potency [9]: 4.17 µM (active)
- Potency [5]: 5.9 µM (active)
- Potency [6]: 9.34 µM (active)
- Potency [7]: 18.6 µM (active)

SMILES: COc1cc(F)ccc1-c1cnc2n[nH]c(-c3sccc3C)c2n1
- Potency [10]: inactive

SMILES: Fc1cccc(Cc2noc(-c3nc(-c4ccccc4)no3)n2)c1
- Potency [10]: inactive

SMILES: O=C(CSc1nc(-c2ccco2)nc2cc(=O)[nH]n12)Nc1ccccc1Cl
- Potency [10]: inactive

SMILES: [2H]C([2H])(Nc1nc(-c2ccccc2C([2H])(C([2H])([2H])[2H])C([2H])([2H])[2H])ncc1C)c1ccc(-n2ccnn2)cc1
- Potency [1]: inactive
- Potency [2]: inactive
- Potency [5]: inactive
- Potency [7]: inactive

SMILES: N#Cc1cccc(C(=O)Nc2ccc([C@H]3OCC(=O)N(C4CCOCC4)[C@@H]3CO)cc2)c1
- Potency [10]: inactive

SMILES: Cc1c(NC(=O)OCC2COCCN2)cn2ncnc(Nc3ccc4c(cnn4Cc4cccc(F)c4)c3)c12 (centres undefined)
- Potency [1]: inactive
- Potency [2]: inactive
- Potency [8]: 18600 nM (active)
- Potency [5]: inactive
- Potency [6]: 23.5 µM (active)

SMILES: COc1ccc2[nH]c(S(=O)Cc3ncc(C)c(OC)c3C)nc2c1 (centres undefined)
- Potency [1]: inactive
- viability [3]: 97.7% (inactive)
- Potency [4]: inactive
- Potency [5]: inactive
- Potency [6]: inactive
- Potency [7]: inactive

SMILES: Cc1c[nH]c2ncnc(N3CCC(CN)(C(=O)Nc4cccc(OC(=O)N(C)C)c4)CC3)c12
- Potency [1]: inactive
- Potency [2]: inactive
- Potency [8]: 1.86 µM (active) and 1.05 µM (active)
- Potency [5]: inactive

SMILES: Cc1cnc(Nc2ccc(F)cc2Cl)nc1-c1c[nH]c(C(=O)NC(CO)c2cccc(Cl)c2)c1 (centres undefined)
- Potency [1]: inactive
- Potency [4]: 4.68 µM (active)
- Potency [8]: 296 nM (active)

SMILES: Nc1ccccc1S(=O)(=O)Nc1cccc2cccnc12
- Potency [1]: inactive
- Potency [11]: inactive

SMILES: Cc1cc2ncc(C(=O)NCCc3ccccc3F)cn2n1
- Potency [10]: inactive

SMILES: O=C(Nc1ccc([C@@H](O)[C@H]2COCC(=O)N2CCCc2ccccc2)cc1)C1CCC1
- Potency [10]: inactive

SMILES: Cn1ccc(Nc2ccc3nnc(-c4ccccn4)n3n2)n1
- Potency [10]: inactive

SMILES: Cn1c(Oc2cccc(Cl)c2)nc2c1c(=O)n(Cc1ccccc1Cl)c(=O)n2C
- Potency [10]: 31.6 µM (active)

SMILES: O=C(CC1CCOCC1)NCc1ccc(N2CCOCC2)cc1
- Potency [10]: inactive

SMILES: N#Cc1ccccc1NC(=O)Cn1cnc2onc(-c3cccc(F)c3)c2c1=O
- Potency [10]: inactive

SMILES: COc1ccc(C)cc1NC(=O)N1CCC(OC2CCN(Cc3ccccc3)CC2)CC1
- Potency [10]: inactive

SMILES: Cn1ncc2c(C(=O)NCc3ccc(F)cc3)cc(-c3ccc(F)cc3)nc21
- Potency [10]: inactive

SMILES: CCc1ccccc1NC(=O)c1ccc(F)c(S(=O)(=O)N2CCN(c3cccc(Cl)c3)CC2)c1
- Potency [10]: inactive

SMILES: CC(/C=C/C(=O)NO)=C\[C@@H](C)C(=O)c1ccc(N(C)C)cc1
- Potency [1]: inactive
- Potency [3]: 0.372 µM (active)
- Potency [4]: 0.662 µM (active)
- Potency [8]: 417 nM (active)
- Potency [9]: 0.934 µM (active)
- Potency [5]: 1.05 µM (active)
- Potency [6]: 1.18 µM (active)
- Potency [7]: 1.18 µM (active)

SMILES: O=S(=O)(c1ccccc1)c1nnn2c1nc(NC1CCCC1)c1ccccc12
- Potency [10]: inactive
